ChEMBL document CHEMBL3988442, “University of Dundee, Small-Polar-MMV Screening Library” (2021)
Among all 69,000 compounds or so, about 1,000 (1.4%) showed an effect of 50% or more. Shown is part of a subset that was picked to be rich in strong results.

Tested on: Leishmania donovani
Test: Leishmania intramacrophage assay
Assay type: functional, organism-based
Parameters: scale not given: in the data most compounds retested in dose-response had high values

CCn1cc(Br)c(C(=O)NCc2cccnc2)n1
Percent Effect (30 µM, 30.03 µM): 0.8694%

N#Cc1cnc(N2CCC3(CC2)OCCO3)nc1N
Percent Effect (30.3 µM, […]): 39.63%

Cc1ccc(-c2noc(CN3CCC(N4CCNC4=O)CC3)n2)cc1
Percent Effect (30 µM): 33.86%

Cc1cccc(-c2noc(CN3CCC(N4CCNC4=O)CC3)n2)c1
Percent Effect (30 µM, 30.03 µM): 37%

O=C1NCCN1C1CCN(Cc2nc(-c3ccsc3)no2)CC1
Percent Effect (30 µM): 51.47%

O=C1NCCN1C1CCN(Cc2nc(-c3ccccc3)no2)CC1
Percent Effect (30 µM): 51.92%

Cc1ccccc1-c1noc(CN2CCC(N3CCNC3=O)CC2)n1
Percent Effect (30 µM): 45.33%

O=C1NCCN1C1CCN(Cc2nc(-c3ccoc3)no2)CC1
Percent Effect (30 µM, 30.03 µM): 14.49%

NC(=O)C1CCCN1C(=O)c1cccc2c1OCO2 (stereo not drawn)
Percent Effect (30.3 µM, […]): -0.4744%

CCC(NC(=O)C1CC1)c1ccccc1OCC(=O)N1CCCC1 (stereo not drawn)
Percent Effect (30 µM): -1.247%

CNC(=O)C1CN(C)CCN(C(=O)CCn2nnc3ccccc32)C1 (stereo not drawn)
Percent Effect (30.3 µM, […]): 12.96%

CN(C)c1ccc(C2CC(=O)Nc3c2cnn3Cc2ccco2)cc1 (stereo not drawn)
Percent Effect (30.3 µM, […]): 7.757%

CN(Cc1cc2cc(F)ccc2[nH]1)c1cc(C2CCCNC2)ncn1 (stereo not drawn)
Percent Effect (30.3 µM, […]): 78.22%

CCN(Cc1ccncc1)c1cc(C2CCCNC2)nc(C)n1 (stereo not drawn)
Percent Effect (30.3 µM, […]): -18.58%

CN(Cc1cc2cc(F)ccc2[nH]1)C(=O)C1CC(=O)N(C2CCCC2)C1 (stereo not drawn)
Percent Effect (30.3 µM, […]): 9.704%

CCN(Cc1c(F)cccc1Cl)c1cc(C2CCNCC2)nc(C)n1
Percent Effect (30.3 µM, […]): 100.4%

Cc1nc(C2CCNCC2)cc(N(C)CCc2cn[nH]c2)n1
Percent Effect (30.3 µM, […]): 2.569%

CCN(Cc1ccncc1)c1cc(C2CCNCC2)nc(C)n1
Percent Effect (30.3 µM, […]): 4.844%

Cc1ccc(-c2cc(C3CCNCC3)nc(C)n2)cc1.Cl
Percent Effect (30.3 µM, […]): 14.23%

Cc1c(CN(C)c2cc(C3CCCNC3)ncn2)[nH]c2ccccc12 (stereo not drawn)
Percent Effect (30.3 µM, […]): 16.72%

COc1ccc2[nH]c(CNc3cc(C4CCNCC4)nc(C)n3)cc2c1
Percent Effect (30.3 µM, […]): -59.5%

Cc1nc(-c2ccc(F)c(F)c2)cc(C2CCNCC2)n1.Cl
Percent Effect (30.3 µM, […]): 47.49%

Cc1nc(-c2ccc(F)cc2)cc(C2CCNCC2)n1
Percent Effect (30.3 µM, […]): 99.23%

Cc1nc(C2CCNCC2)cc(N(C)Cc2cc3cc(F)ccc3[nH]2)n1
Percent Effect (30.3 µM, […]): 78.55%

CN(C)c1ccc(NC(=O)c2cccc(N(C)C)c2)nc1
Percent Effect (30.3 µM, […]): -2.123%

CCC(Nc1nc(C)nc2c1cnn2C)c1ncnn1CC (stereo not drawn)
Percent Effect (30.3 µM, […]): 26.92%

O=C(CCn1ccc2cc(Br)ccc21)/N=c1\[nH]nc(C2CCCO2)s1 (stereo not drawn)
Percent Effect (30.3 µM, […]): 4.273%

Cc1ccoc1-c1nnc(CNCC2CCCN2c2cccnn2)o1 (stereo not drawn)
Percent Effect (30 µM, 30.03 µM): -17.44%

COCCN(C)C[C@@H]1CN(C(=O)c2ccc(C)cc2)C[C@@H]1CO
Percent Effect (30.3 µM, […]): 11.58%

CN1CCCC2(CCN(C(=O)Cn3ncc4ccccc4c3=O)C2)C1=O (stereo not drawn)
Percent Effect (30.3 µM, […]): -13.05%

Cc1ccc(CN2CCN(CC(=O)N(C)C)[C@@H]3CS(=O)(=O)C[C@@H]32)cc1C
Percent Effect (30.3 µM, […]): 18.74%

COc1ccc(-c2noc(C(N)CCSC)n2)cc1 (stereo not drawn)
Percent Effect (30.3 µM, […]): -25.69%

NC(=O)c1ccc(OCCCN2C[C@H](C3CC3)[C@@H](N)C2)cc1
Percent Effect (30.3 µM, […]): 42.52%

N[C@H]1CN(CCOc2ccc(F)cc2)C[C@@H]1C1CC1
Percent Effect (30.3 µM, […]): 44.73%

N[C@H]1CN(CCCOc2ccccc2)C[C@@H]1C1CC1
Percent Effect (30.3 µM, […]): 66.02%

COCc1nn(C(C)C)c2c1CCN(Cc1nccs1)C2.O=C(O)C(F)(F)F
Percent Effect (30.3 µM, […]): -18.46%

CCn1cc(-c2c(C)c(C3CCOC(C)(C)C3)nc(N)c2C#N)cn1 (stereo not drawn)
Percent Effect (30.3 µM, […]): 20.42%

Cc1c(C2CCOC(C)(C)C2)nc(N)c(C#N)c1-c1ccc(O)cc1 (stereo not drawn)
Percent Effect (30.3 µM, […]): -5.002%

CCCc1c(C2CCOC(C)(C)C2)nc(N)c(C#N)c1-c1cnn(C)c1 (stereo not drawn)
Percent Effect (30.3 µM, […]): 65.78%

CC(C)Oc1ccc(CN2CCC(c3n[nH]c4ncccc34)CC2)cc1
Percent Effect (30.3 µM, […]): 1.844%

Cc1ccccc1N1CCN(c2cc(N(C)C)ncn2)C(C)C1 (stereo not drawn)
Percent Effect (30.3 µM, […]): 15.61%

Cc1ccccc1N1CCN(c2ccncn2)C(C)C1 (stereo not drawn)
Percent Effect (30.3 µM, […]): 61.35%

Cc1ccc(N2CCN(c3ccccc3C)CC2C)nn1 (stereo not drawn)
Percent Effect (30.3 µM, […]): 9.128%

Cc1nn(C)c(C)c1CN(C)c1nc(C2CCCC2)nc2c1cnn2C
Percent Effect (30.3 µM, […]): 17.71%

CN1CCC(c2n[nH]c3ncccc23)C1.O=CO (stereo not drawn)
Percent Effect (30.3 µM, […]): 16.17%

CCc1cnc(CN(C(C)=O)C2CCN(CC(=O)N3CCCC3)C2)o1 (stereo not drawn)
Percent Effect (30 µM): 28.38%

Cc1cc(NCCS(C)(=O)=O)nc2ccccc12
Percent Effect (30.3 µM, […]): 25.68%

Cc1cc(NCCN)nc2ccccc12.O=[N+]([O-])O
Percent Effect (30.3 µM, […]): 54.09%

Cc1cc(NCCCNS(C)(=O)=O)nc2ccccc12
Percent Effect (30.3 µM, […]): -8.515%

CC(C)c1nc(CN(C)C(=O)c2cn3ccsc3n2)cs1
Percent Effect (30.3 µM, […]): -3.628%

CC(=O)Nc1nc(CS(=O)(=O)CCCc2ccccc2)cs1
Percent Effect (30.3 µM, […]): 22.96%

CCCC(C)CS(=O)(=O)NCCc1csc(N2CCCC2)n1 (stereo not drawn)
Percent Effect (30.3 µM, […]): 65.07%

CCC(C)CS(=O)(=O)NCCc1csc(N2CCCC2)n1 (stereo not drawn)
Percent Effect (30.3 µM, […]): 43.99%
